The panel holds about 83,000 compounds, 20% with a hit somewhere; the sample as a whole holds those more often.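 Percent growth is the endpoint: 0 to 100 indicates growth inhibition (40 means 60% inhibition), 0 means no net growth, and negative values indicate cell death.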 Calls of active or inactive are those of the source. How the source made its calls: active means growth percent below 10; inactive means the rest.
Experiments:
Experiment in all cases: NCI-60 one-dose screen, 48 h (100 = growth as untreated, 0 = no growth, -100 = all killed)
Conditions in all cases: 10 µM unless noted
DU-145 prostate = test system: DU-145 prostate
K-562 leukemia = test system: K-562 leukemia
MALME-3M melanoma = test system: MALME-3M melanoma
MDA-MB-231 breast = test system: MDA-MB-231 breast
RXF 393 renal = test system: RXF 393 renal
SF-268 CNS = test system: SF-268 CNS
SF-295 CNS = test system: SF-295 CNS
SF-539 CNS = test system: SF-539 CNS
UACC-257 melanoma = test system: UACC-257 melanoma
M14 melanoma = test system: M14 melanoma
HCT-15 colon = test system: HCT-15 colon
HT29 colon = test system: HT29 colon
SNB-75 CNS = test system: SNB-75 CNS
SNB-19 CNS = test system: SNB-19 CNS
U251 CNS = test system: U251 CNS
PC-3 prostate = test system: PC-3 prostate
SK-MEL-5 melanoma = test system: SK-MEL-5 melanoma
UACC-62 melanoma = test system: UACC-62 melanoma
LOX IMVI melanoma = test system: LOX IMVI melanoma
SK-MEL-28 melanoma = test system: SK-MEL-28 melanoma

Measured: growth

O=C1NC(=O)C2(CCCC2C(=O)O)N1 (stereo not given)
inactive: DU-145 prostate 120% | K-562 leukemia 98% | MALME-3M melanoma 140% | MDA-MB-231 breast 105% | RXF 393 renal 117% | SF-268 CNS 109% | SF-295 CNS 99.8% | SF-539 CNS 101% | UACC-257 melanoma 86.7% | M14 melanoma 106% | HCT-15 colon 99.1% | HT29 colon 108% | SNB-75 CNS 83.4% | SNB-19 CNS 106% | U251 CNS 96.7% | PC-3 prostate 92.6% | SK-MEL-5 melanoma 110% | UACC-62 melanoma 103% | LOX IMVI melanoma 91.1% | SK-MEL-28 melanoma 110%

CCOC(=O)c1c(Cl)c2c(n1Cc1cc(OC)cc(OC)c1)-c1oncc1CCC2
active: K-562 leukemia 9.73% | SF-295 CNS 6.63% | SF-539 CNS 7.36% | HT29 colon 3.92% | SNB-75 CNS 1.91%
inactive: DU-145 prostate 21.5% | MALME-3M melanoma 22.6% | MDA-MB-231 breast 35.5% | RXF 393 renal 21.7% | SF-268 CNS 50.5% | UACC-257 melanoma 72.4% | M14 melanoma 12.7% | HCT-15 colon 21.5% | SNB-19 CNS 55.8% | U251 CNS 33.2% | PC-3 prostate 23.4% | SK-MEL-5 melanoma 17.7% | UACC-62 melanoma 28.5% | LOX IMVI melanoma 43.7% | SK-MEL-28 melanoma 40.7%

O=S(=O)(Nc1ncccn1)c1ccc(Nc2ccc3nnc(-c4ccncc4)n3n2)cc1
inactive: DU-145 prostate 108% | K-562 leukemia 102% | MALME-3M melanoma 97.6% | MDA-MB-231 breast 92.2% | RXF 393 renal 118% | SF-268 CNS 98.3% | SF-295 CNS 100% | SF-539 CNS 95.2% | UACC-257 melanoma 103% | M14 melanoma 97.7% | HCT-15 colon 99.3% | HT29 colon 116% | SNB-75 CNS 86.9% | SNB-19 CNS 99.7% | U251 CNS 102% | PC-3 prostate 102% | SK-MEL-5 melanoma 100% | UACC-62 melanoma 99.1% | LOX IMVI melanoma 95.1% | SK-MEL-28 melanoma 99.1%

Clc1ccc2c(c1)C[C@H]1C[C@@H](c3cccs3)N2O1
inactive: DU-145 prostate 106% | K-562 leukemia 106% | MALME-3M melanoma 95.9% | MDA-MB-231 breast 113% | RXF 393 renal 131% | SF-268 CNS 102% | SF-295 CNS 94.4% | SF-539 CNS 92.3% | UACC-257 melanoma 105% | M14 melanoma 118% | HCT-15 colon 97.2% | HT29 colon 111% | SNB-75 CNS 101% | SNB-19 CNS 114% | U251 CNS 93.7% | PC-3 prostate 91.6% | SK-MEL-5 melanoma 99.5% | UACC-62 melanoma 105% | LOX IMVI melanoma 93.2% | SK-MEL-28 melanoma 110%

Cc1ccccc1-c1cc(-c2ccc(Br)s2)[nH]c(=O)c1C#N
inactive: DU-145 prostate 110% | K-562 leukemia 90.3% | MALME-3M melanoma 88.9% | MDA-MB-231 breast 100% | RXF 393 renal 106% | SF-268 CNS 104% | SF-295 CNS 95.1% | SF-539 CNS 112% | UACC-257 melanoma 104% | M14 melanoma 93.6% | HCT-15 colon 98.7% | HT29 colon 112% | SNB-75 CNS 92.3% | SNB-19 CNS 103% | U251 CNS 106% | PC-3 prostate 98.9% | SK-MEL-5 melanoma 93.1% | UACC-62 melanoma 92.3% | LOX IMVI melanoma 94.2% | SK-MEL-28 melanoma 108%

Clc1ccc(C2=NN(c3ccccc3)[C@H](c3cn(-c4ccccc4)nc3-c3ccccc3)C2)cc1
inactive: DU-145 prostate 119% | K-562 leukemia 111% | MALME-3M melanoma 103% | MDA-MB-231 breast 96.6% | RXF 393 renal 106% | SF-268 CNS 109% | SF-295 CNS 108% | SF-539 CNS 107% | UACC-257 melanoma 92.2% | M14 melanoma 109% | HCT-15 colon 103% | HT29 colon 94.6% | SNB-75 CNS 97% | SNB-19 CNS 103% | U251 CNS 93.1% | PC-3 prostate 93.9% | SK-MEL-5 melanoma 114% | UACC-62 melanoma 107% | LOX IMVI melanoma 96.4% | SK-MEL-28 melanoma 110%

CCCCCn1c(=N)n(CC(O)COc2cccc(C)c2)c2ccccc21 (stereo not given)
active: K-562 leukemia 6.52% | MALME-3M melanoma -6.7% | SF-295 CNS -27.4% | SF-539 CNS -14.7% | UACC-257 melanoma -19.6% | SNB-75 CNS 2.13% | U251 CNS 1.64% | PC-3 prostate 7.46% | SK-MEL-5 melanoma -73.3%
inactive: DU-145 prostate 10.4% | MDA-MB-231 breast 22.8% | RXF 393 renal 15.5% | SF-268 CNS 25.6% | M14 melanoma 15.9% | HCT-15 colon 11.1% | HT29 colon 72.7% | SNB-19 CNS 20% | UACC-62 melanoma 25.7% | LOX IMVI melanoma 13.7% | SK-MEL-28 melanoma 31.2%

O=C1NC(=S)S/C1=C\c1cccc([N+](=O)[O-])c1
inactive: DU-145 prostate 111% | K-562 leukemia 68.5% | MALME-3M melanoma 153% | MDA-MB-231 breast 93.8% | RXF 393 renal 153% | SF-268 CNS 89.9% | SF-295 CNS 91.3% | SF-539 CNS 88.6% | UACC-257 melanoma 88.8% | M14 melanoma 97.4% | HCT-15 colon 93.3% | HT29 colon 109% | SNB-75 CNS 83.8% | SNB-19 CNS 98% | U251 CNS 92.7% | PC-3 prostate 88.1% | SK-MEL-5 melanoma 89.9% | UACC-62 melanoma 70% | LOX IMVI melanoma 88.9% | SK-MEL-28 melanoma 112%

O=c1c2c(=NCCN3CCCC3)cc3c(=O)n(CCCN4CCOCC4)c(=O)c4c(-c5ccc(CN6CCCC6)cc5)cc(c(O)n1CCCN1CCOCC1)c2c4-3
active: DU-145 prostate -26.7% | K-562 leukemia -21.1% | MALME-3M melanoma -70.1% | MDA-MB-231 breast -46.6% | RXF 393 renal -79.4% | SF-268 CNS -33.1% | SF-295 CNS -12.5% | SF-539 CNS -78.8% | UACC-257 melanoma -27.1% | M14 melanoma -78.7% | HCT-15 colon -30% | HT29 colon -23.4% | SNB-75 CNS -83.5% | SNB-19 CNS -9.24% | U251 CNS -19.4% | PC-3 prostate -47.2% | SK-MEL-5 melanoma -44.6% | UACC-62 melanoma -73.2% | LOX IMVI melanoma -78.2% | SK-MEL-28 melanoma -67.8%

NC(=O)c1cccc(-n2ccc3cc(NC(=O)Nc4ccc(Cl)c(Cl)c4)ccc32)n1
active: RXF 393 renal 6.33%
inactive: DU-145 prostate 83.7% | K-562 leukemia 63.4% | MALME-3M melanoma 85% | MDA-MB-231 breast 79.1% | SF-268 CNS 83% | SF-295 CNS 68.8% | SF-539 CNS 64.1% | UACC-257 melanoma 89.9% | M14 melanoma 78% | HCT-15 colon 59.7% | HT29 colon 60.9% | SNB-75 CNS 68.5% | SNB-19 CNS 86.3% | U251 CNS 66.7% | PC-3 prostate 73.3% | SK-MEL-5 melanoma 74.1% | UACC-62 melanoma 83.2% | LOX IMVI melanoma 81.9% | SK-MEL-28 melanoma 88.1%

FC(F)(F)Oc1ccc2c(c1)C[C@H]1C[C@@H](c3ccoc3)N2O1
inactive: DU-145 prostate 110% | K-562 leukemia 91.8% | MALME-3M melanoma 109% | MDA-MB-231 breast 93.9% | RXF 393 renal 134% | SF-268 CNS 126% | SF-295 CNS 91.2% | SF-539 CNS 93.9% | UACC-257 melanoma 87.4% | M14 melanoma 117% | HCT-15 colon 95.1% | HT29 colon 99.9% | SNB-75 CNS 99.5% | SNB-19 CNS 105% | U251 CNS 94.5% | PC-3 prostate 92.8% | SK-MEL-5 melanoma 115% | UACC-62 melanoma 98.8% | LOX IMVI melanoma 91.8% | SK-MEL-28 melanoma 108%

COc1cc(/C=C2\C(=O)N(c3c(Cl)cccc3Cl)c3ccccc32)cc(OC)c1O
inactive: DU-145 prostate 36.8% | MALME-3M melanoma 133% | MDA-MB-231 breast 72.4% | RXF 393 renal 90.4% | SF-268 CNS 40.9% | SF-539 CNS 45.1% | UACC-257 melanoma 46.1% | M14 melanoma 39.2% | HCT-15 colon 30.7% | HT29 colon 22.6% | SNB-75 CNS 61.7% | SNB-19 CNS 52.4% | U251 CNS 22.4% | PC-3 prostate 15.2% | SK-MEL-5 melanoma 32.3% | UACC-62 melanoma 47.5% | SK-MEL-28 melanoma 58.8%
active: K-562 leukemia 8.62% | SF-295 CNS 8.15% | LOX IMVI melanoma 2.06%

COc1cc2cc(Oc3ccc(NC(=O)Nc4cccc(C(F)(F)F)c4)cc3)c(C)nc2cc1OCCN1CCCCC1
active: DU-145 prostate -94.1% | K-562 leukemia -49.7% | MALME-3M melanoma -88.5% | MDA-MB-231 breast -86.8% | RXF 393 renal -70.6% | SF-268 CNS -78.4% | SF-295 CNS -57.4% | SF-539 CNS -92.4% | UACC-257 melanoma -68.9% | M14 melanoma -64.1% | HCT-15 colon -81.9% | HT29 colon -81.7% | SNB-75 CNS -70.3% | SNB-19 CNS -55.1% | U251 CNS -82.4% | PC-3 prostate -54.6% | SK-MEL-5 melanoma -94.1% | UACC-62 melanoma -74.2% | LOX IMVI melanoma -94.3% | SK-MEL-28 melanoma -92.1%

NS(=O)(=O)c1cc(Br)c2c(c1)S(=O)(=O)NCN2
inactive: DU-145 prostate 108% | K-562 leukemia 80.6% | MALME-3M melanoma 121% | MDA-MB-231 breast 118% | RXF 393 renal 174% | SF-268 CNS 103% | SF-295 CNS 104% | SF-539 CNS 101% | UACC-257 melanoma 94.5% | M14 melanoma 109% | HCT-15 colon 112% | HT29 colon 103% | SNB-75 CNS 117% | SNB-19 CNS 112% | U251 CNS 107% | PC-3 prostate 105% | SK-MEL-5 melanoma 111% | UACC-62 melanoma 111% | LOX IMVI melanoma 113% | SK-MEL-28 melanoma 110%

CN(C)c1ccc(/C=C(\C#N)c2cc3ccccc3n2C)cc1
inactive: DU-145 prostate 10.9% | MALME-3M melanoma 56.9% | MDA-MB-231 breast 20.1% | RXF 393 renal 10.5% | SF-268 CNS 47.5% | UACC-257 melanoma 68.9% | HCT-15 colon 20.6% | HT29 colon 10.3% | SNB-75 CNS 20.8% | SNB-19 CNS 31% | U251 CNS 19.4% | PC-3 prostate 34.4% | SK-MEL-5 melanoma 19.3% | UACC-62 melanoma 38.5% | LOX IMVI melanoma 31.5% | SK-MEL-28 melanoma 67.2%
active: K-562 leukemia 7.77% | SF-295 CNS 7.63% | SF-539 CNS -12.5% | M14 melanoma 8.17%

Source: PubChem BioAssay (NCI)
